In all, about 4,500 compounds went through this assay and about 200 (4.4%) were called active. The full list was thinned out, with actives kept by preference. A number with no mark means an inactive call.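 How the source made its calls: active means cell survival measured by absorbance rises more than 2.5-fold over infected cells without compound; inactive means the rest.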
Test: survival after telomere uncapping, modulators, primary screen, cell-based (AID 1259312);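 further: virus expresses mutant telomerase RNA that uncaps telomeres and kills cells; compound added 2 days after infection so exposure lasts 3 days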
Conditions: HCT116 + Ad-hTR-mut, MTT, 5 d; at 10 µM, hits give high values

**Q.** With `N#CC1(C#N)C(c2ccc(O)cc2)C(C(=O)c2ccccc2)N2c3ccccc3C=CC21` (configuration not stated) as the compound, how does the fold change read?
**A.** Its fold change is 1.02.

**Q.** With `Cc1ccnc(SC2CC(=O)N(c3ccc4ccccc4c3)C2=O)n1` (configuration not stated) as the compound, how does the fold change read?
**A.** Its fold change is -1.04.

**Q.** With `CNCC1COCCO1` (configuration not stated) as the compound, how does the fold change read?
**A.** Its fold change is -2.02.

**Q.** With `CN1C(=O)COc2ccc(S(=O)(=O)N3CCOCC3)cc21` as the compound, how does the fold change read?
**A.** Its fold change is -1.01.

**Q.** Which fold change does the source give for `CCCCn1c(COc2ccc(Cl)cc2)n[nH]c1=S` here?
**A.** Its fold change is -1.76.

**Q.** For `Cn1nccc1C(=O)Nc1nc2ccccc2s1`, which fold change is on record?
**A.** Its fold change is -1.5.

**Q.** Which fold change does the source give for `Cc1cc(Cl)c2ccccc2n1` here?
**A.** The fold change was -1.67.

**Q.** For `NC(CC(=O)O)C(=O)O` (configuration not stated), which fold change is on record?
**A.** The fold change was 1.14.

**Q.** With `O=S(=O)(c1ccccc1)N1CCN(Cc2ccc3c(c2)OCO3)CC1` as the compound, how does the fold change read?
**A.** Its fold change is -4.81.

**Q.** Which fold change does the source give for `O=C1NC(=S)S/C1=C\c1ccsc1` here?
**A.** Its fold change is -1.

**Q.** With `O=C1N=C(N2CCOCC2)S/C1=C\C1=Cc2ccccc2OC1` as the compound, how does the fold change read?
**A.** The fold change was -1.34.

**Q.** For `O=C1C=CC(=O)N1c1ccc(Cl)c(Cl)c1`, which fold change is on record?
**A.** The fold change was -1.48.

**Q.** Which fold change does the source give for `C=C(C)n1c(=O)[nH]c2ccccc21` here?
**A.** Its fold change is 1.29.

**Q.** With `Cc1cc(C)n2[nH]c(=O)c([N+](=O)[O-])c2n1` as the compound, how does the fold change read?
**A.** The fold change was 1.66.

**Q.** Which fold change does the source give for `O=C1C2C3c4ccccc4C(c4ccccc43)C2C(=O)N1c1ccc2ccccc2c1` (configuration not stated) here?
**A.** Its fold change is 3.16 (active).

**Q.** With `O=S(=O)(Nc1cc(Cl)cc(Cl)c1)c1cccs1` as the compound, how does the fold change read?
**A.** The fold change was -1.41.

**Q.** With `COc1ccc(OC)c(N=Cc2cc(Br)ccc2O)c1` as the compound, how does the fold change read?
**A.** Its fold change is “active”.

**Q.** With `O=[N+]([O-])c1ccc(N=Cc2cc(Br)cc(Br)c2O)cc1` as the compound, how does the fold change read?
**A.** Its fold change is “active”.

**Q.** With `NC(=O)c1no[n+]([O-])c1C(N)=O` as the compound, how does the fold change read?
**A.** Its fold change is -1.25.

**Q.** For `NC(=O)CCCc1c[nH]c2ccccc12`, which fold change is on record?
**A.** Its fold change is 1.03.

**Q.** For `NC[C@@H]1O[C@H](O[C@H]2[C@@H](O)[C@H](O[C@@H]3[C@@H](O)[C@H](N)C[C@H](N)[C@H]3O[C@H]3O[C@H](CN)[C@@H](O)[C@H](O)[C@H]3N)O[C@@H]2CO)[C@H](N)[C@@H](O)[C@@H]1O`, which fold change is on record?
**A.** Its fold change is -1.27.

**Q.** For `O=[N+]([O-])c1ccc(Cl)cc1N1CCOCC1`, which fold change is on record?
**A.** The fold change was 1.51.

**Q.** For `C=CCn1c(COc2ccccc2)n[nH]c1=S`, which fold change is on record?
**A.** The fold change was 1.52.

**Q.** With `CC(=O)OC1CCC2(C)C(=CCC3C2CCC2(C)C(C(C)O)CCC32)C1` (configuration not stated) as the compound, how does the fold change read?
**A.** The fold change was 3.23 (active).

**Q.** With `N=C1S/C(=C/c2cn[nH]c2-c2ccc(F)cc2)C(=O)N1c1nonc1N` as the compound, how does the fold change read?
**A.** Its fold change is -1.44.

**Q.** Which fold change does the source give for `CCCCCCCNC(=O)c1ccco1` here?
**A.** The fold change was 1.1.

**Q.** Which fold change does the source give for `COC(=O)Cn1c(=O)c2ccccc2n(CC(=O)OC)c1=O` here?
**A.** The fold change was -1.31.

**Q.** Which fold change does the source give for `O=c1cc(-c2ccc(O)c(O)c2)oc2cc(OC3OC(CO)C(O)C(O)C3O)cc(O)c12` (configuration not stated) here?
**A.** The fold change was -1.76.

**Q.** Which fold change does the source give for `O=c1[nH]n2cc(-c3[nH]ncc3[N+](=O)[O-])cnc2c1[N+](=O)[O-]` here?
**A.** Its fold change is 4.1 (active).

**Q.** With `NNC(=O)c1cccc(C(=O)NN)n1` as the compound, how does the fold change read?
**A.** Its fold change is 2.7 (active).

**Q.** With `O=S(=O)(Nc1cccnc1)c1cc(Cl)ccc1Cl` as the compound, how does the fold change read?
**A.** Its fold change is 1.16.

**Q.** With `CC1=C(C2=C(C)C(C(C)C)C3=C(C(=O)C(O)C3O)C2O)C(O)C2=C(C(O)C(O)C2=O)C1C(C)C` (configuration not stated) as the compound, how does the fold change read?
**A.** Its fold change is -1.99.

**Q.** Which fold change does the source give for `Cc1cc(C)c2c(c1)-c1c(ssc1=S)C(C)(C)N2C(=O)c1ccccc1` here?
**A.** Its fold change is -2.03.

**Q.** Which fold change does the source give for `N#Cc1sc2nc3c(cc2c1N)CCCC3` here?
**A.** Its fold change is 1.19.

**Q.** With `NNC(=O)COc1ccc2c(c1Br)CCCC2` as the compound, how does the fold change read?
**A.** Its fold change is 2.77 (active).

**Q.** With `Clc1cccc(N2CCN(Cn3nnc4ccccc43)CC2)c1` as the compound, how does the fold change read?
**A.** Its fold change is 3.04 (active).

**Q.** With `O=[N+]([O-])c1cc(Br)cc(C=Nc2ccc(N=Cc3cc(Br)cc([N+](=O)[O-])c3O)cc2)c1O` as the compound, how does the fold change read?
**A.** The fold change was “inactive”.

**Q.** With `Oc1ccc(Br)cc1C=Nc1cc(Cl)cc(Cl)c1` as the compound, how does the fold change read?
**A.** Its fold change is “inactive”.

**Q.** With `Cn1c(=O)c2c(nc(NCCOc3ccc(Cl)cc3)n2C)n(C)c1=O` as the compound, how does the fold change read?
**A.** The fold change was 1.16.

**Q.** For `Cn1c(Cc2ccccc2)n[nH]c1=S`, which fold change is on record?
**A.** The fold change was -1.19.

**Q.** With `OCC1OC(OC2OC(CO)C(O)C(O)C2O)C(O)C(O)C1O` (configuration not stated) as the compound, how does the fold change read?
**A.** Its fold change is -1.63.

**Q.** With `O=C(O)COc1ccc(Br)cc1/C=C1/NC(=O)NC1=O` as the compound, how does the fold change read?
**A.** Its fold change is 1.24.

**Q.** For `Cc1cc(C)nc(/N=C(/N)Nc2ccc(C)c([N+](=O)[O-])c2)n1`, which fold change is on record?
**A.** Its fold change is -1.56.

**Q.** For `O=C1NC(=O)/C(=C/c2ccc(-c3ccc(Br)c(Cl)c3)o2)N1`, which fold change is on record?
**A.** The fold change was -1.16.

**Q.** For `Nc1nc(-c2ccc(Cl)c(Cl)c2)cs1`, which fold change is on record?
**A.** The fold change was 1.69.

**Q.** Which fold change does the source give for `O=C(O)C1=NN(c2ccc(S(=O)(=O)O)cc2)C(=O)C1` here?
**A.** The fold change was 1.74.

**Q.** For `Nc1nnc(SCC(=O)N2CCCC2)s1`, which fold change is on record?
**A.** Its fold change is 1.32.

**Q.** Which fold change does the source give for `CCCCC(CC)C(=O)N(CC#N)CC#N` (configuration not stated) here?
**A.** Its fold change is -1.13.

**Q.** With `Cn1c(SC2CCOC2=O)nc2ccccc2c1=O` (configuration not stated) as the compound, how does the fold change read?
**A.** The fold change was -1.35.

**Q.** For `N#CC1=C(N)Oc2ccc(N)cc2C1c1cccnc1` (configuration not stated), which fold change is on record?
**A.** The fold change was 2.15.

**Q.** For `O=C1C=CC(=C(c2ccc(O)c(O)c2)c2ccccc2S(=O)(=O)O)C=C1O`, which fold change is on record?
**A.** Its fold change is 1.05.

**Q.** With `CN1CCc2c(sc(N)c2C#N)C1` as the compound, how does the fold change read?
**A.** The fold change was 1.58.

**Q.** Which fold change does the source give for `CN(C(=O)CSC(=S)N1CCCC1)c1ccccc1` here?
**A.** The fold change was 1.5.

**Q.** With `O=[N+]([O-])c1cc(Br)cc(C=NCCCCCCN=Cc2cc(Br)cc([N+](=O)[O-])c2O)c1O` as the compound, how does the fold change read?
**A.** Its fold change is “inactive”.

**Q.** With `O=S(=O)(Nc1ccc(S(=O)(=O)Nc2ccccc2Cl)cc1)c1ccc2c(c1)OCCO2` as the compound, how does the fold change read?
**A.** Its fold change is -1.07.

**Q.** Which fold change does the source give for `COC1OC2COC(c3ccccc3)OC2C(O)C1OS(=O)(=O)c1ccc(C)cc1` (configuration not stated) here?
**A.** The fold change was 2.36.

**Q.** Which fold change does the source give for `CS(=O)(=O)Nc1ccc2c3c(cccc13)CC2` here?
**A.** Its fold change is 2.67 (active).

**Q.** Which fold change does the source give for `COC(=O)c1nc2ccc(OC)cc2s1` here?
**A.** The fold change was -1.15.

**Q.** Which fold change does the source give for `Cc1ccc(N=Nc2ccccc2)c(N)n1` here?
**A.** The fold change was 3.19 (active).

**Q.** For `CC1SC2(C(=O)Nc3ccccc32)N(c2cccc(Br)c2)C1=O` (configuration not stated), which fold change is on record?
**A.** The fold change was -4.19.

**Q.** Which fold change does the source give for `C1=NC(Cc2cccc3ccccc23)NC1` (configuration not stated) here?
**A.** The fold change was 4.23 (active).

**Q.** With `CS(=O)(=O)Nc1cccc(Cl)c1Cl` as the compound, how does the fold change read?
**A.** Its fold change is -1.31.

**Q.** Which fold change does the source give for `Cc1ccc(C)c(-c2c(C#N)c(N)nc3c2CCCCC3)c1` here?
**A.** Its fold change is -1.2.

**Q.** With `CS(=O)(=O)N1CCc2cc(S(=O)(=O)N3CCC(c4ccccc4)CC3)ccc21` as the compound, how does the fold change read?
**A.** The fold change was 1.49.

**Q.** Which fold change does the source give for `Cn1c(=O)n(C)c2cc(S(=O)(=O)N3CCCCC3)ccc21` here?
**A.** Its fold change is -4.28.

**Q.** With `O=C(NCCOC1=NS(=O)(=O)c2ccccc21)C(=O)Nc1ccccc1` as the compound, how does the fold change read?
**A.** Its fold change is 1.05.

**Q.** With `O=[N+]([O-])c1ccc(S(=O)(=O)N2CCOCC2)cc1` as the compound, how does the fold change read?
**A.** Its fold change is 2.47.

**Q.** For `O=[N+]([O-])c1ccc2c(c1)Cc1cc([N+](=O)[O-])ccc1-2`, which fold change is on record?
**A.** The fold change was -1.19.

**Q.** For `O=C1OC(C2OC(=O)c3ccccc32)c2ccccc21` (configuration not stated), which fold change is on record?
**A.** Its fold change is -2.64.

**Q.** Which fold change does the source give for `CN1N=C(C(=O)O)CCC1=O` here?
**A.** The fold change was 2.58 (active).

**Q.** For `CN1CCN(Cc2cc([N+](=O)[O-])c(O)c3ncccc23)CC1`, which fold change is on record?
**A.** The fold change was 2.98 (active).

**Q.** With `O=[N+]([O-])c1cc(Cl)ccc1NC1CCCCC1` as the compound, how does the fold change read?
**A.** Its fold change is 4.77 (active).

— PubChem BioAssay AID1259312 (Keith Lab, Institute of Cancer Science, University of …, 2017)
